# Assay results from PubChem BioAssay.
# Calls of active or inactive are those of the source. Rule as the data show it, unless noted: active = inhibition above about 80%; inactive = the rest.
# Assays:
# [1] = LFS_MB_P medulloblastoma growth inhibition, cell-based, chromothripsis tumors, cisplatin or BGB combos (AID 1671449); conditions: LFS_MB_P medulloblastoma cells;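 also: cells exposed for 96 hours; 0% = vehicle DMSO and 100% = killing by high DMSO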
# [2] = HDN33 neuroblastoma growth inhibition, cell-based, chromothripsis tumors, cisplatin or BGB combos (AID 1671450); conditions: HDN33 neuroblastoma cells, stronger effect = higher value;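 also: cells exposed to compound for four days; 0% = vehicle DMSO and 100% = cell killing by high DMSO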
# [3] = ICB984 medulloblastoma cell growth inhibition, synergistic combos for chromothripsis tumors, cisplatin or BGB combos (AID 1671451; call rule not given here;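 also: cells exposed for 96 hours before readout; 0% = vehicle DMSO and 100% = killing by high DMSO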); conditions: ICB984 medulloblastoma cells, drug combinations, stronger effect = higher value
# [4] = LFS_MB_1R medulloblastoma cell growth inhibition, synergistic combos for chromothripsis tumors, cisplatin or BGB combos (AID 1671452); conditions: LFS_MB_1R medulloblastoma cells, stronger effect = higher value;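 also: cells exposed for 96 hours before readout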
# [5] = HTB85 osteosarcoma cell growth inhibition, synergistic combos for chromothripsis tumors, BGB or cisplatin IC20 combos (AID 1671453); conditions: HTB85 osteosarcoma cells, drug combinations, stronger effect = higher value;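 also: cells exposed for 96 hours before readout; 0% = vehicle DMSO and 100% = high DMSO killing control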
# [6] = CRL2098 osteosarcoma cell growth inhibition, synergistic combos for chromothripsis tumors, BGB or cisplatin IC20 combos (AID 1671454); conditions: CRL2098 osteosarcoma cells, drug combinations, stronger effect = higher value;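 also: cells exposed for 96 h before readout; 0% = vehicle DMSO and 100% = killing by high DMSO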
# [7] = HD-MB03 medulloblastoma cell growth inhibition, synergistic combos for chromothripsis tumors, BGB or cisplatin IC20 combos (AID 1671455; in the data active = inhibition above about 83%;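 also: 0% = vehicle DMSO and 100% = high DMSO as cytotoxic control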); conditions: HD-MB03 medulloblastoma cells, stronger effect = higher value
# [8] = UWB1.289 ovarian carcinoma cell growth inhibition, synergistic combos for chromothripsis tumors, BGB or cisplatin combos (AID 1671456); conditions: UWB1.289 ovarian carcinoma cells, stronger effect = higher value;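 also: cells exposed to compound for four days; 0% = vehicle DMSO and 100% = killing by high DMSO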
# [9] = LFS_MB_2R medulloblastoma cell growth inhibition, synergistic combos for chromothripsis tumors, cisplatin combos (AID 1671457); conditions: LFS_MB_2R medulloblastoma cells, stronger effect = higher value;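 also: cells exposed to compound for four days before readout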
# [10] = MDA-MB-436 breast carcinoma cell growth inhibition, synergistic combos for chromothripsis tumors, BGB or cisplatin combos (AID 1671458; call rule not given here;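 also: cells exposed for 96 hours; 0% = vehicle DMSO and 100% = killing by high DMSO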); conditions: MDA-MB-436 breast carcinoma growth inhibition, drug combinations, stronger effect = higher value
# [11] = UWB1.289_BRCA1 ovarian cancer growth, cell-based, BGB or cisplatin combinations (AID 1671459); conditions: UWB1.289 BRCA1 ovarian carcinoma, drug combinations, stronger effect = higher value
# [12] = human astrocyte viability loss, single and combined drugs, cytotoxicity control for chromothriptic childhood tumor combination screen, cell-based, BGB or cisplatin IC20 combos (AID 1671460); conditions: Human astrocytes, drug combinations, stronger effect = higher value;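 also: cells exposed to compounds for 96 hours before viability readout; 0% = vehicle and 100% = killing control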
# [13] = growth inhibition of BT084 medulloblastoma cells, cell-based, ICGC_MB145, cisplatin and BGB IC40 combos (AID 1671461); conditions: drug combinations, stronger effect = higher value;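 also: cells exposed to drugs for 96 hours; 0% = vehicle DMSO and 100% = high DMSO full killing control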
# [14] = growth inhibition of RCMB18 medulloblastoma cells, cell-based, cisplatin and BGB IC40 combos (AID 1671462); conditions: stronger effect = higher value;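 also: cells exposed to compound for four days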
# [15] = growth inhibition of CRL1545 osteosarcoma cells, cell-based, cisplatin and BGB IC20 combos (AID 1671464); conditions: stronger effect = higher value;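 also: cells exposed to compound for 96 hours before readout; 0% = vehicle DMSO and 100% = high DMSO killing control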
# [16] = at 0.5 µM, stronger effect = higher value
# [17] = measured here: combination with BGB IC20, at 0.005 µM
# [18] = measured here: combination with BGB IC40, at 0.005 µM
# [19] = measured here: combination with BGB IC40, at 0.05 µM
# [20] = measured here: combination with cisplatin, at 0.5 µM, stronger effect = higher value
# [21] = measured here: combination with cisplatin, at 5 µM, stronger effect = higher value
# [22] = measured here: with BGB IC20 combination, at 0.5 µM
# [23] = measured here: with cisplatin IC20 combination, at 0.5 µM
# [24] = measured here: 5 uM single agent, at 5 µM
# [25] = measured here: combination with cisplatin, at 0.5 µM
# [26] = measured here: combination with cisplatin, at 5 µM
# [27] = measured here: with BGB IC20, at 0.5 µM
# [28] = measured here: with BGB IC20, at 5 µM
# [29] = measured here: with cisplatin IC20, at 0.5 µM
# [30] = measured here: with cisplatin IC20, at 5 µM
# [31] = measured here: combination with BGB at IC20, at 0.5 µM
# [32] = measured here: combination with cisplatin at IC20, at 0.5 µM
# [33] = measured here: combo with BGB at IC20, at 0.5 µM
# [34] = measured here: combo with cisplatin at IC20, at 0.5 µM
# [35] = measured here: inhibition with BGB combination, at 0.05 µM
# [36] = measured here: inhibition with cisplatin combination, at 0.05 µM
# [37] = measured here: BGB combination, at 0.5 µM
# [38] = measured here: BGB combination, at 5 µM
# [39] = measured here: cisplatin combination, at 0.5 µM
# [40] = measured here: cisplatin combination, at 5 µM
# [41] = BGB combination, concentration series, at 5 µM
# [42] = cisplatin combination, concentration series, at 5 µM
# [43] = measured here: combo with BGB IC20, at 0.5 µM
# [44] = measured here: combo with cisplatin IC20, at 0.5 µM
# [45] = cisplatin combination, at 0.5 µM
# [46] = measured here: BGB IC40 combination 0.05 uM, at 0.05 µM
# [47] = measured here: BGB IC40 combination, at 0.05 µM
structure (smiles),measurement,setting,value
Cc1cc(C)cc(C(=O)NOCCCCCC(=O)NO)c1,inhibition,[1]; [16],-18.6% (inactive)
same,inhibition,[1]; [17],-25.1%
same,inhibition,[1]; [18],-71.8%
same,inhibition,[1]; [19],-38.3%
same,inhibition,[1]; [20],23.3%
same,inhibition,[1]; [21],101%
same,inhibition,"[2]; BGB combo, at 5 µM",98%
same,inhibition,[2]; at 0.5 µM,16.4% (inactive)
same,inhibition,"[2]; cisplatin combo, at 5 µM",99.6%
same,inhibition,[2]; [22],11.9%
same,inhibition,[2]; [23],14.2%
same,inhibition,"[2]; single agent, at 5 µM",99.6%
same,inhibition,"[3]; BGB IC20 combo, at 0.005 µM",3.29%
same,inhibition,"[3]; BGB IC40 combo, at 0.005 µM",-11.3%
same,inhibition,"[3]; BGB IC40 combo, at 0.05 µM",93.2%
same,inhibition,[3]; at 0.5 µM,-24.3% (inactive)
same,inhibition,"[3]; cisplatin combo, at 0.05 µM",93.4%
same,inhibition,"[3]; cisplatin combo, at 0.5 µM",-27.8%
same,inhibition,"[3]; cisplatin combo, at 5 µM",-32.7%
same,inhibition,[3]; [24],-20.9%
same,inhibition,[4]; at 0.5 µM,21.5% (inactive)
same,inhibition,[4]; [19],-19%
same,inhibition,[4]; [25],16.6%
same,inhibition,[4]; [26],97%
same,inhibition,[5]; at 0.5 µM,15.3% (inactive)
same,inhibition,[5]; [27],4.55%
same,inhibition,[5]; [28],96.8%
same,inhibition,[5]; [29],32.1%
same,inhibition,[5]; [30],99.4%
same,inhibition,"[5]; single agent, at 5 µM",98.4%
same,inhibition,[6]; at 0.5 µM,-44.3% (inactive)
same,inhibition,[6]; [31],-68.4%
same,inhibition,[6]; [32],-43.7%
same,inhibition,[7]; at 0.5 µM,53.4% (inactive)
same,inhibition,[7]; [33],36.6%
same,inhibition,[7]; [34],95.8%
same,inhibition,[8]; at 0.5 µM,35% (inactive)
same,inhibition,[8]; [35],-9.28%
same,inhibition,[8]; [36],-8.14%
same,inhibition,[9]; at 0.5 µM,8.45% (inactive)
same,inhibition,[9]; [25],32.9%
same,inhibition,[9]; [26],102%
same,inhibition,[10]; at 0.5 µM,7.8% (inactive)
same,inhibition,[10]; [37],-12.2%
same,inhibition,[10]; [38],42.5%
same,inhibition,[10]; [39],-3.09%
same,inhibition,[10]; [40],53.9%
same,inhibition,[11]; [41],92.6%
same,inhibition,[11]; at 0.5 µM,33.7% (inactive)
same,inhibition,[11]; [42],110%
same,inhibition,[12]; at 0.5 µM,38% (inactive)
same,inhibition,[12]; [43],37.9%
same,inhibition,[12]; [44],25.6%
same,inhibition,[13]; at 0.5 µM,35.6% (inactive)
same,inhibition,[13]; [45],32.4%
same,inhibition,"[13]; cisplatin combination, at 5 µM",98.6%
same,inhibition,[13]; [46],-14.5%
same,inhibition,"[13]; single agent, at 5 µM",105%
same,inhibition,[14]; at 0.5 µM,21.6% (inactive)
same,inhibition,"[14]; cisplatin combo, at 5 µM",92.9%
same,inhibition,[14]; [47],-1.76%
same,inhibition,[14]; [25],22.3%
same,inhibition,"[14]; single agent, at 5 µM",89.9%
same,inhibition,[15]; at 0.5 µM,75.7% (inactive)
same,inhibition,[15]; [22],64.9%
same,inhibition,[15]; [23],80.7%
same,inhibition,"[15]; single agent, at 0.05 µM",5.92%
same,inhibition,"[15]; single agent, at 5 µM",72.3%
C[C@@H]1COCCN1c1cc(C2(S(C)(=O)=O)CC2)nc(-c2cccc3[nH]ccc23)n1,inhibition,[1]; [16],-25.8% (inactive)
same,inhibition,[1]; [17],7.6%
same,inhibition,[1]; [18],5.5%
same,inhibition,[1]; [19],-17.8%
same,inhibition,[1]; [20],-15.1%
same,inhibition,[1]; [21],49.8%
same,inhibition,"[2]; BGB combo, at 5 µM",86.9%
same,inhibition,[2]; at 0.5 µM,36.8% (inactive)
same,inhibition,"[2]; cisplatin combo, at 5 µM",93.4%
same,inhibition,[2]; [22],34.2%
same,inhibition,[2]; [23],50.8%
same,inhibition,"[2]; single agent, at 5 µM",94%
same,inhibition,"[3]; BGB IC20 combo, at 0.005 µM",23.5%
same,inhibition,"[3]; BGB IC40 combo, at 0.005 µM",27.9%
same,inhibition,"[3]; BGB IC40 combo, at 0.05 µM",49.2%
same,inhibition,[3]; at 0.5 µM,-13.7% (inactive)
same,inhibition,"[3]; cisplatin combo, at 0.05 µM",47.4%
same,inhibition,"[3]; cisplatin combo, at 0.5 µM",1.99%
same,inhibition,"[3]; cisplatin combo, at 5 µM",-26.9%
same,inhibition,[3]; [24],12.7%
same,inhibition,[4]; at 0.5 µM,10% (inactive)
same,inhibition,[4]; [19],-3.56%
same,inhibition,[4]; [25],20.8%
same,inhibition,[4]; [26],56.7%
same,inhibition,[5]; at 0.5 µM,20.9% (inactive)
same,inhibition,[5]; [27],21%
same,inhibition,[5]; [28],63.3%
same,inhibition,[5]; [29],29.2%
same,inhibition,[5]; [30],91.9%
same,inhibition,"[5]; single agent, at 5 µM",73.8%
same,inhibition,[6]; at 0.5 µM,20.1% (inactive)
same,inhibition,[6]; [31],11.9%
same,inhibition,[6]; [32],19.4%
same,inhibition,[7]; at 0.5 µM,38% (inactive)
same,inhibition,[7]; [33],11.4%
same,inhibition,[7]; [34],91.1%
same,inhibition,[8]; at 0.5 µM,63.9% (inactive)
same,inhibition,[8]; [35],6.56%
same,inhibition,[8]; [36],-6.75%
same,inhibition,[9]; at 0.5 µM,13.6% (inactive)
same,inhibition,[9]; [25],20.6%
same,inhibition,[9]; [26],51.4%
same,inhibition,[10]; at 0.5 µM,22.5% (inactive)
same,inhibition,[10]; [37],8.94%
same,inhibition,[10]; [38],45.1%
same,inhibition,[10]; [39],30.1%
same,inhibition,[10]; [40],85.8%
same,inhibition,[11]; [41],93.1%
same,inhibition,[11]; at 0.5 µM,65.4% (inactive)
same,inhibition,[11]; [42],117%
same,inhibition,[12]; at 0.5 µM,23.1% (inactive)
same,inhibition,[12]; [43],14.4%
same,inhibition,[12]; [44],30.8%
same,inhibition,[13]; at 0.5 µM,17% (inactive)
same,inhibition,[13]; [45],14.1%
same,inhibition,"[13]; cisplatin combination, at 5 µM",58%
same,inhibition,[13]; [46],-18.4%
same,inhibition,"[13]; single agent, at 5 µM",44.6%
same,inhibition,[14]; at 0.5 µM,25.2% (inactive)
same,inhibition,"[14]; cisplatin combo, at 5 µM",34.6%
same,inhibition,[14]; [47],-0.169%
same,inhibition,[14]; [25],44.8%
same,inhibition,"[14]; single agent, at 5 µM",51.4%
same,inhibition,[15]; at 0.5 µM,76.6% (inactive)
same,inhibition,[15]; [22],71%
same,inhibition,[15]; [23],79.1%
same,inhibition,"[15]; single agent, at 0.05 µM",21.8%
same,inhibition,"[15]; single agent, at 5 µM",97.9%
